For some of these results: Potency and affinity values are given separately. Calls of active or inactive are those of the source.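 How the source made its calls, unless noted: active means compound raising the membrane signal above positive-control mean plus 3 SD in both repeats, and a primary screen hit; inactive means the rest.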

Results on 14 compounds are retold here after PubChem BioAssay.

Experiment [1] has as its system TRPC4 beta (transient receptor potential cation channel C4), mouse. The experiment can be described thus: activators of mouse TRPC4 channel, confirmation, cell-based, Fluo4 calcium, HEK293 TRPC4beta/mu-opioid, duplicates, 10 µM (AID 2426;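 active means fluorescence ratio normalized to control raised more than 50% in primary screen plus both repeat runs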). Conditions: Fluo4 calcium fluorescence, at 10 µM; active compounds read high.
Experiment [2] deals with transient receptor potential cation channel C4 beta (TRPC4), mouse. Put plainly: activators of mouse TRPC4 channel, confirmation, cell-based, second round, Fluo4, HEK293 TRPC4beta/mu-opioid, 1 µM (AID 2461;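 active means primary screen active and over 50% activation in each of two duplicate runs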). The conditions noted are these: Fluo4 calcium fluorescence, at 1 µM; active compounds read high.
The test system of experiment [3] is TRPC4 (transient receptor potential cation channel C4 beta), mouse. Put plainly: positive allosteric modulators of mouse TRPC4, confirmation, cell-based, second round, Fluo-4, HEK293 TRPC4beta/mu-opioid, 1 µM (AID 2554;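 active means primary screen hit whose fluorescence ratio, in both repeats, exceeds the weak agonist control mean by 3 SD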). The conditions noted are these: DAMGO EC20, Fluo-4 calcium flux, at 1 µM; active compounds read high.
Experiment [4] relates to TRPC4 beta (transient receptor potential cation channel C4), mouse. Put plainly: positive allosteric modulators of mouse TRPC4, confirmation, cell-based, Fluo-4, HEK293 TRPC4beta/mu-opioid (AID 2555;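 active means primary screen hit whose calcium fluorescence ratio, in both repeats, exceeds the weak agonist control mean by 3 SD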). Conditions: DAMGO EC20, Fluo-4 calcium flux, at 10 µM; active compounds read high.
For experiment [5], the target named is Short transient receptor potential channel 4 (Mus musculus) (UniProt Q9QUQ5). The experiment can be described thus: inhibitors of mouse TRPC4 channel, confirmation, cell-based, Fluo4, HEK293 TRPC4beta/mu-opioid (AID 2636;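 active means calcium signal cut by more than 3 SD below the full-agonist control yet still positive, in both repeats and the earlier primary screen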). Conditions: DAMGO, Fluo4 calcium flux, at 10 µM; active compounds read high.
Sequence of Short transient receptor potential channel 4 (Mus musculus) (Q9QUQ5 whole entry, looked up): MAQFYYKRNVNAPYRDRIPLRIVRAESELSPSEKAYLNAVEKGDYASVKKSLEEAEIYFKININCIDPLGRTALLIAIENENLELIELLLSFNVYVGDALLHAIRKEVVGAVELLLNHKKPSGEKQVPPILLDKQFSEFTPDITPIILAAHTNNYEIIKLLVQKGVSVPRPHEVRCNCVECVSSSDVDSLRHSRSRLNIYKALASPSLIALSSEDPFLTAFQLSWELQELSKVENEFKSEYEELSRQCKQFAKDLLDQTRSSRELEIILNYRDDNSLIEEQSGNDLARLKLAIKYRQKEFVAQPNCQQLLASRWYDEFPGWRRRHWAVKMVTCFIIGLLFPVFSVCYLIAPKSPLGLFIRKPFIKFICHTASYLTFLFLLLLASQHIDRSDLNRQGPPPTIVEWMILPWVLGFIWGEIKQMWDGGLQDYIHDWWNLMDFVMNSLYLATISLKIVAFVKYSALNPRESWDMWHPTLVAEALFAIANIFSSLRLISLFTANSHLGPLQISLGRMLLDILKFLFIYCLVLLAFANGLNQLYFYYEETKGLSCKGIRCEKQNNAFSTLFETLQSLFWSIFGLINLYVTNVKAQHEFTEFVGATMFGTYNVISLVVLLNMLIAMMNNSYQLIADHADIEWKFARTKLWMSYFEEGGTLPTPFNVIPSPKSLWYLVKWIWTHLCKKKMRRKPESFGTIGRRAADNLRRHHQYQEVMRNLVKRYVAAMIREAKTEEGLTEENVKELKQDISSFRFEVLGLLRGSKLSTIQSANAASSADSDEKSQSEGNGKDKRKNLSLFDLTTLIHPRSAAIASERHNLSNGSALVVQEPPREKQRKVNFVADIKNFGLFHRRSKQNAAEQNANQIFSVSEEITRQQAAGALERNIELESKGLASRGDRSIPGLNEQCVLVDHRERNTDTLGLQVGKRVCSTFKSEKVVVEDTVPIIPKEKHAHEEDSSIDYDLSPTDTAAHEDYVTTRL
Experiment [6] has the same target. Put plainly: inhibitors of mouse TRPC4 channel, confirmation, cell-based, second round, Fluo4, HEK293 TRPC4beta/mu-opioid, 1 µM (AID 2637;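 active means calcium signal ratio cut to more than 3 SD under the fully stimulated control mean yet still positive, in both repeats and the primary screen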;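 on inhibition: percent of integrated ratio relative to wells lacking test compound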). Conditions: Fluo4 calcium flux, DAMGO, at 1 µM; active compounds read high.
The target is the same in experiment [7]. The experiment can be described thus: mouse TRPC4 channel activators, dose response, cell-based, HEK293 TRPC4/mu-opioid, Fluo-4 calcium (AID 434937;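 active means primary screen activator hit with a dose response curve and TRPC4 channel activation at any tested dose; inactive means no activation, no dose response, or not a primary hit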).
For experiment [8] the target is unchanged. The experiment can be described thus: TRPC4 positive allosteric modulators, dose response, cell-based, HEK293 TRPC4/mu-opioid, Fluo-4 calcium, EC20 DAMGO (AID 434941;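 active means earlier screen potentiator hit that boosts the TRPC4 ion channel at some dose, with a dose response; inactive means no potentiation, no dose response, or not a prior hit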;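 further: calcium entry triggered by an EC20 dose of DAMGO at the co-expressed mu-opioid receptor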).
For experiment [9] the target is unchanged. The experiment can be described thus: mouse TRPC4 channel inhibitors, dose response, cell-based, HEK293 TRPC4/mu-opioid, Fluo-4 calcium (AID 434942;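 active means primary screen inhibitor hit that blocks the TRPC4 channel at some tested dose, yielding a dose curve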).
Experiment [10] addresses Short transient receptor potential channel 6 (Mus musculus) (UniProt Q61143). The experiment can be described thus: inhibition of mouse TRPC6 channel, confirmation, selectivity assay for TRPC4 inhibitor project, cell-based, HEK293, membrane potential dye, duplicate (AID 434948;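 active means active in primary screen and both duplicates, each dropping signal beyond three positive-control SD with fluorescence still positive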). Conditions: HEK293 TRPC6, membrane potential dye fluorescence, at 10 µM, stimulated with maximal-effect acetylcholine; active compounds read high.

Experiment [11] has the same target. The experiment can be described thus: activation of mouse TRPC6 channel, confirmation, selectivity assay for TRPC4 activator project, cell-based, HEK293, membrane potential dye, duplicate (AID 434950;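 active means membrane potential signal rise above negative control mean plus 3 SD in both duplicates, also active in the earlier TRPC4 screen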;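 on activation: 0% = buffer only wells and 100% = acetylcholine maximal-effect wells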). The conditions noted are these: HEK293 TRPC6, membrane potential fluorescence, at 10 µM; active compounds read high.
Experiment [12] has the same target. The experiment can be described thus: TRPC6 potentiation by TRPC4 potentiator hits, confirmation, selectivity assay for TRPC4 potentiator project, HEK293 cells, membrane potential dye, duplicate (AID 434952). The conditions noted are these: HEK293 TRPC6, membrane potential dye fluorescence, at 10 µM, maximal acetylcholine added after compound; active compounds read high.

Experiment [13] has as its target Short transient receptor potential channel 4 (Mus musculus) (UniProt Q9QUQ5). Put plainly: calcium flux activators in TRPC4/5HT1a cells, counter-screen for TRPC4 activator project, cell-based, second counter screen, HEK293 TRPC4/5HT1a, Fluo-4 (AID 434977;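 active means calcium signal rise above buffer-control mean plus 5 SD in both duplicates, and also a hit in the primary screen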). The conditions noted are these: Fluo-4 calcium flux, at 10 µM; active compounds read high.
Experiment [14] in a line: calcium flux inhibitors in TRPC4/5HT1a cells, confirmation, counter-screen for TRPC4 inhibitor project, cell-based, second counter screen, HEK293 TRPC4/5HT1a, Fluo-4 (AID 434978;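 active means primary screen active whose calcium signal fell more than 3 SD beyond the full-serotonin control mean in both duplicate plates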;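 further: serotonin given first at submaximal then at maximal dose after compound preincubation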). Conditions: Fluo-4 calcium flux, at 10 µM, serotonin added to trigger calcium flux; active compounds read high.
For experiment [15], the system named is TRPC4 (mouse), co-expressed with 5HT1a in HEK293. The experiment can be described thus: calcium flux potentiators in TRPC4/5HT1a cells, confirmation, counter-screen for TRPC4 potentiator project, cell-based, second counter screen, HEK293 TRPC4/5HT1a, Fluo-4 (AID 434979;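 active means signal rise over 3 SD above mean of control wells given weak agonist, in both repeats and first screen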). Conditions: Fluo-4 calcium flux, at 10 µM, serotonin added at its EC20 dose; active compounds read high.

Experiment [16] is described as follows: calcium flux activation in mu-opioid HEK293 cells, confirmation, counter-screen for TRPC4 activator project, cell-based, HEK293 mu-opioid receptor line (AID 449723;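 active means hit in primary screen, with calcium signal over 5 SD above buffer well mean in both duplicates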;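 further: counter screen cells carry the mu-opioid receptor alone and lack TRPC4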). The conditions noted are these: Fluo-4 calcium fluorescence, at 10 µM; active compounds read high.
Experiment [17] in a line: calcium flux enhancement in mu-opioid HEK293 cells, confirmation, counter-screen for TRPC4 allosteric potentiator project, cell-based, HEK293 mu-opioid receptor line (AID 449724;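 active means calcium signal rise more than 3 SD above the low-dose agonist control mean, in both duplicate plates and the primary screen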;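 further: HEK293 cells carrying mu-opioid receptor only with no TRPC4 channel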). Conditions: Fluo-4 calcium flux, at 10 µM, compound added before EC20 DAMGO stimulus; active compounds read high.

Sequence of Short transient receptor potential channel 6 (Mus musculus) (Q61143 whole entry, looked up): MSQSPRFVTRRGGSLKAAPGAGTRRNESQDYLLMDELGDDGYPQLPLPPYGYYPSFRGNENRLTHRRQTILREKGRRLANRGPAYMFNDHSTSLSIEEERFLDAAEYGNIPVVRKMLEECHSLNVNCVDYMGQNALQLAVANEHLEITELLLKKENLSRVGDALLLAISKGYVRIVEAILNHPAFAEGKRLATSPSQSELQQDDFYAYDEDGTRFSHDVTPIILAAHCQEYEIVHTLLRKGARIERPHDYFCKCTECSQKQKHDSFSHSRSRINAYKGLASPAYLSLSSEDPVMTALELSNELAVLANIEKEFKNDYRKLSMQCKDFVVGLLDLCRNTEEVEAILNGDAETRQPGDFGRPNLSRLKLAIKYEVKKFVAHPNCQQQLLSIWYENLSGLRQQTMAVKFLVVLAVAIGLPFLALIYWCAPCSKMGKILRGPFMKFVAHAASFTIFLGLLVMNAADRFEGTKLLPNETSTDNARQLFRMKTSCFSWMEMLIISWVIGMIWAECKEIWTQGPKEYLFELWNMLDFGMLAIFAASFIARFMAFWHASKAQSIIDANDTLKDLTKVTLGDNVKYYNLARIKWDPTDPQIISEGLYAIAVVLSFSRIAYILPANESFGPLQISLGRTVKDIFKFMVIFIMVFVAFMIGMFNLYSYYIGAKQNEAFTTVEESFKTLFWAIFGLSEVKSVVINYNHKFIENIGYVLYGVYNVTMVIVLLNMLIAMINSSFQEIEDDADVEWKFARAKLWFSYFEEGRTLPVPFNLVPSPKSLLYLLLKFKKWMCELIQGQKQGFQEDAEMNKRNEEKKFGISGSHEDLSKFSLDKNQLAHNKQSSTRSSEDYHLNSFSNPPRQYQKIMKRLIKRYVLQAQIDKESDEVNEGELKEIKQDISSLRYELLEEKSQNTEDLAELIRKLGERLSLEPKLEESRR

Consider `COc1ccc(C(=O)Nc2ccccc2N2CCN(C(=O)c3ccccc3)CC2)cc1Br`, for which the result in experiment [1], in experiment [2], in experiment [3], in experiment [4], in experiment [6] and in experiment [7] was inactive. Moreover, the result in experiment [8], in experiment [9], in [10], in experiment [11], in experiment [12] and in experiment [13] was inactive. In addition, the result in experiment [14], in experiment [15], in [16] and in [17] was inactive. The inhibition in experiment [5] is 75% (active).
As to `CCN1CCN(c2c(Cl)cccc2NC(=O)c2cc3ccccc3o2)CC1`, the outcome in experiment [1], in [2], in experiment [3], in experiment [4], in experiment [5] and in experiment [6] was inactive. Moreover, the result in experiment [7], in [8], in experiment [9], in experiment [10], in experiment [11] and in experiment [12] was inactive. In addition, the outcome in [13], in [14], in experiment [16] and in experiment [17] was inactive. Also, the potentiation in [15] is 7.29% (active).
For the compound `CN(C)c1ccc(NC(=O)C2C3C=CC(C3)C2C(=O)O)cc1` (stereo not drawn), the outcome in [1], in [2], in experiment [3], in experiment [4], in experiment [5] and in [6] was inactive. Moreover, the result in experiment [7], in [8], in experiment [9], in [10], in experiment [11] and in experiment [12] was inactive. Besides, the outcome in experiment [13], in experiment [14], in [15], in [16] and in experiment [17] was inactive.
On to `Cc1ccc(C(=O)Nc2ccccc2C(=O)N2CC3(C)CC2CC(C)(C)C3)cc1` (stereo not drawn), for which the result in experiment [1], in experiment [2], in experiment [3], in experiment [4], in experiment [5] and in experiment [6] was inactive. Also, the outcome in [7], in experiment [8], in [9], in [10], in experiment [11] and in experiment [12] was inactive. Besides, the result in experiment [13], in experiment [14], in [15], in [16] and in [17] was inactive.
For `CCc1c(C)nc2ccc(Br)cc2c1SCCC#N`, the result in [1], in experiment [2], in [3], in experiment [4], in experiment [5] and in experiment [6] was inactive. The outcome in [7], in [8], in experiment [9], in experiment [10], in experiment [11] and in experiment [12] was inactive. For the same compound, the outcome in experiment [13], in experiment [14], in experiment [15], in experiment [16] and in experiment [17] was inactive.
With `COc1ccccc1OCC(=O)Nc1ccc(Cl)cc1`, the result in experiment [1], in [2], in experiment [3], in experiment [4], in experiment [7] and in experiment [8] was inactive. Moreover, the outcome in [9], in experiment [10], in experiment [11], in [12], in experiment [13] and in [14] was inactive. For the same compound, the result in experiment [15], in [16] and in experiment [17] was inactive. Also, the inhibition in experiment [5] was 52% (active); in [6], 41% (active).
Regarding `Cc1ccc(S(=O)(=O)N2CCN(c3cc4c(cc3[N+](=O)[O-])n(C)c(=O)n4C)CC2)cc1`, the result in experiment [1], in experiment [2], in [3], in experiment [4], in [5] and in [6] was inactive. In addition, the result in experiment [7], in experiment [8], in experiment [9], in experiment [10], in [11] and in experiment [12] was inactive. Besides, the result in [13], in experiment [14], in [16] and in experiment [17] was inactive. Further, the potentiation in experiment [15] is 10.6% (active).
As for `CCN(CC)CCCNC(=S)N1CCN(c2nc3ccccc3n2CC)CC1`, the result in [1], in experiment [2], in [3], in experiment [4], in experiment [5] and in [6] was inactive. Moreover, the result in experiment [7], in [8], in experiment [9], in [10], in experiment [11] and in [12] was inactive. The outcome in experiment [13], in experiment [14], in experiment [16] and in [17] was inactive. In experiment [15], the potentiation is 17.1% (active).
For the compound `O=C(Cc1cn(Cc2cccc(Cl)c2)c2ccccc12)N1CCCC1`, the result in experiment [1], in experiment [2], in experiment [3], in experiment [5], in [6] and in experiment [7] was inactive. Also, the outcome in experiment [8], in experiment [9], in experiment [10], in experiment [11], in [12] and in experiment [13] was inactive. For the same compound, the outcome in experiment [14], in [16] and in [17] was inactive. In addition, the potentiation in experiment [4] was 10% (active); in experiment [15] it was 29.2% (active).
Consider `CCCN(C(=O)COC(=O)C12CCC(=O)N1c1ccccc1S2)c1c(N)n(Cc2ccccc2)c(=O)[nH]c1=O` (stereo not drawn), for which the result in experiment [1], in experiment [2], in [3], in experiment [4], in [6] and in experiment [7] was inactive. In addition, the outcome in experiment [8], in [9], in experiment [10], in [12], in [13] and in [14] was inactive. For the same compound, the outcome in [15], in [16] and in experiment [17] was inactive. In addition, the inhibition in experiment [5] is 52% (active). Further, in experiment [11], the activation was 28% (active).
Turning to `COc1ccccc1NC(=O)CSc1n[nH]c(-c2ccccn2)n1`, the result in experiment [1], in experiment [2], in experiment [3], in experiment [4], in [5] and in experiment [6] was inactive. Further, the outcome in [7], in [8], in experiment [9], in experiment [10], in experiment [11] and in experiment [12] was inactive. The result in experiment [13], in [14], in [15], in experiment [16] and in experiment [17] was inactive.
As for `CC(C)c1ccc(C(C)NCCS(=O)(=O)c2ccc(Br)cc2)cc1` (stereo not drawn), the result in experiment [1], in experiment [2], in experiment [3], in experiment [4], in experiment [5] and in experiment [6] was inactive. Moreover, the outcome in [7], in experiment [8], in [9], in experiment [10], in experiment [11] and in [12] was inactive. In addition, the outcome in experiment [13], in experiment [14], in [16] and in [17] was inactive. In experiment [15], the potentiation was 21.2% (active).
Take `Fc1ccc(Nc2ncnc3sc4c(c23)CCC4)cc1`: the outcome in [1], in experiment [2], in experiment [4], in experiment [5], in experiment [6] and in experiment [7] was inactive. Moreover, the result in experiment [8], in experiment [9], in [10], in experiment [11], in [12] and in [13] was inactive. Also, the outcome in experiment [14], in [16] and in experiment [17] was inactive. Moreover, the potentiation is 22% (active) in experiment [3] and 50% (active) in experiment [15].
On to `O=c1[nH]ncc(N2CCN(Cc3ccccc3)CC2)c1Cl`, for which the outcome in experiment [1], in experiment [2], in experiment [3], in experiment [4], in [5] and in [6] was inactive. Further, the outcome in experiment [7], in experiment [8], in [9], in experiment [10], in experiment [11] and in experiment [12] was inactive. Further, the outcome in [13], in experiment [14], in [15], in experiment [16] and in experiment [17] was inactive.
